Bioassay records: PubChem, ICCB-Longwood Screening Facility, Harvard Medical School
Vaccinia pol inh = inhibitors of vaccinia virus processive DNA synthesis (E9 polymerase); in vitro processive DNA synthesis, absorbance read-out; active compounds read low; normalized absorbance, % (no concentration beside the values); 46,000 compounds, 0.94% hits; AID 493162; in the data active = normalized absorbance mostly below about 85%, no sharp cut-off; inactive = mostly above about 86%
Active calls of the source: *. Shown is part of a subset that was picked to be rich in hits.

SMILES | Vaccinia pol inh
COc1ccc(-c2cc(=O)c3cc(OC(=O)Cc4ccccc4)ccc3o2)cc1 | 100
COc1ccc(N2CCN(CC(O)COc3ccc(-c4ccccc4)cc3)CC2)cc1 (stereo unspecified) | 94
O=C(O)c1ccccc1NCCO | 90
CN[C@@H]1CC2(C)OC([C@@H]1OC)n1c3ccccc3c3c4c(c5c6ccccc6n2c5c31)C(=O)NC4 (stereo partly specified) | 56*
Cc1ccc(CNC(=O)Cc2ccc(-n3c(=O)c4sccc4n(Cc4ccccc4)c3=O)cc2)cc1 | 91
S=c1[nH]c(=S)c2cnc(N3CCc4ccccc43)nc2[nH]1 | 98
CCCN1C(=O)C(O)(C/C(C)=N\O)c2ccccc21 (stereo unspecified) | 102
CCN1/C(=C\C=C\C(=O)c2ccccc2OC)Sc2ccccc21 | 111
CCc1ccccc1NC(=O)CCn1c(=O)sc2ccccc21 | 99
Cc1cccc(C(=O)OCC(=O)N2c3ccccc3CC2C)c1O (stereo unspecified) | 109
O=C(Sc1ccc(Cl)cc1Cl)c1csc(-c2ccc3nonc3c2)n1 | 98
CCOC(=O)c1cnc2c(ccc3ccccc32)c1NCC(C)C | 100
O=C(O)CCCc1ccc2ccc3cccc4ccc1c2c34 | 80*
Nc1c(-c2nc(-c3ccc4c(c3)OCO4)no2)nnn1-c1cccc(C(F)(F)F)c1 | 103
COc1ccc(NC(C)=O)cc1C | 101
Cc1c(C)n(Cc2ccccc2)c2ccc(C(=O)OCCN3CCOCC3)cc12 | 98
CN(C)c1ccc(C(=NO)c2ccc(N(C)C)cc2)cc1 | 100
Cc1[nH]c2ccccc2c1N=CN(C)C | 100
CCc1nnc(SCc2ccccc2)c2cc3occc3n12 | 91
CC(C)c1nnc(NC(=O)COc2ccc(Cl)cc2)s1 | 102
CCN1/C(=C/c2ccc3cc(C)ccc3[n+]2C)Sc2cc(OC)ccc21 | 24*
COc1ccc(-c2cc(=NCCc3ccccc3)c3cc(C)ccc3o2)cc1 | 41*
Cc1ccc(NCC(O)Cn2c3ccccc3c3ccccc32)cc1 (stereo unspecified) | 100
CC1(C)NC(=O)N(CC(O)Cn2c3ccccc3c3ccccc32)C1=O (stereo unspecified) | 100
Cc1ccc(C)n1C(CC(=O)O)c1ccc(C#N)cc1 (stereo unspecified) | 106
SMILES | Vaccinia pol inh
CCn1c2ccccc2c2cc(/C=N/n3cnnc3)ccc21 | 61*
O=C1Nc2ccc(S(=O)(=O)N(CCO)CCO)c3cccc1c23 | 100
Cc1cc(NCCNc2ccccc2)c2ccc3ccccc3c2n1 | 72*
CCCn1c(CNC(=O)c2cccc(C)c2)nc2ccccc21 | 99
Oc1ccc(Br)cc1C=NCC1CCCO1 (stereo unspecified) | 75*
CN(C(=O)CC(=O)N(C)C1CCCCC1)C1CCCCC1 | 85
Cc1cccc(/C=N/n2cnnc2)c1 | 80
Cc1ccc(C2=C/C(=C/c3ccc(-c4cccc(C(=O)O)c4)o3)C(=O)O2)cc1 | 100
C=CCn1c(C)c2cc(Cl)c(Cl)cc2[n+]1C | 101
O=C(Nc1nc(-c2ccc(Cl)cc2)cs1)C1c2ccccc2Oc2ccccc21 | 100
CO/N=C(/C(=O)NC1C(=O)N2C(C(=O)O)=C(COC(N)=O)CSC12)c1ccco1 (stereo unspecified) | 95
COC(CN(C)C(=O)c1cc2c(C)nc3ccccc3c2o1)OC | 96
O=c1oc(-c2cccc(C(F)(F)F)c2)nc2ccccc12 | 88
CC(=O)Nc1ccc(N=Cc2ccc(C)cc2)cc1 | 100
N=C(N)c1cccc(NC(=O)Nc2cccc(C(=N)N)c2)c1 | 77*
Clc1cccc(CNc2ccc3nnc(-c4ccccc4)n3n2)c1 | 98
CC(=O)Nc1sc(Cc2ccccc2)c(C)c1C(N)=O | 97
CC(C(=O)O)N1C(=O)/C(=C/c2cccc3ccccc23)SC1=S (stereo unspecified) | 85
CCN(CC)CCCC(C)Nc1c2ccc(Cl)cc2nc2ccc(OC)cc12 (stereo unspecified) | 15*
O=C(/C=C/c1cccs1)Nc1nnc(-c2ccccc2)o1 | 99
Clc1ccc2oc(-c3ccccc3)cc(=NCC3CCCO3)c2c1 (stereo unspecified) | 59*
CCOC(=O)C1CCN(c2nnc(N3C(=O)c4ccccc4C3=O)s2)CC1 | 112
NC(CC(=O)O)C1CCCCC1 (stereo unspecified) | 102
CCN(CC)CCNc1ncnc2c1sc1nc(C(C)C)c3c(c12)CCCC3 | 96
Cc1ccc(N2CCN(C(=O)c3cnn4c(C)c(Cc5ccccc5Cl)c(C)nc34)CC2C)cc1 (stereo unspecified) | 108
SMILES | Vaccinia pol inh
O=C(/C=C/c1ccc(-c2cccs2)s1)N1CCSCC1 | 95
COC(=O)Cn1c(=O)oc2ccc(Cl)cc21 | 100
CC1Sc2cc(S(=O)(=O)N3CCc4ccccc4C3)ccc2NC1=O (stereo unspecified) | 99
CN(C)C=Nc1ncc2c([nH]c3ccccc32)c1C#N | 89*
CCSc1nc(C)c2cc(OC)ccc2n1 | 100
Clc1cc(-c2ccccc2)c2ccccc2n1 | 98
COC(=O)c1cccc2c1-c1ccccc1/C2=N/O | 58*
CC(C)CC(C(=O)Nc1ccc(S(N)(=O)=O)cc1)N1C(=O)C2C3C=CC(C3)C2C1=O (stereo unspecified) | 108
Cc1cc(N(C)Cc2ccccc2)ncn1 | 103
O=C(O)c1cc(C=Nc2ccc(S(=O)(=O)NC3NC=CS3)cc2)c2c(c1)COCO2 (stereo unspecified) | 52*
CCOC(=O)c1cc(-c2ccnn2S(=O)(=O)c2cccc(C(F)(F)F)c2)on1 | 69*
